This is an account of results in ChEMBL document CHEMBL3433997, “St. Jude Leishmania screening dataset” (2016).

The term inhibition denotes the relative decrease from the control value, in per cent.

Type in all cases: functional
The target in assay [1] is Solute carrier family 2, facilitated glucose transporter member 1 (Homo sapiens) (UniProt P11166). Put plainly: ST_JUDE_LEISH: Cytotoxicity at 2uM final concentration against transgenic Leishmania Mexicana promastigotes LmGLUT1 that are glucose transport deficient and complemented with the human glucose transporter GLUT1. Activity is measured by DNA content using SYBR green in vitro.
Solute carrier family 2, facilitated glucose transporter member 1 (Homo sapiens), sequence (P11166 whole entry): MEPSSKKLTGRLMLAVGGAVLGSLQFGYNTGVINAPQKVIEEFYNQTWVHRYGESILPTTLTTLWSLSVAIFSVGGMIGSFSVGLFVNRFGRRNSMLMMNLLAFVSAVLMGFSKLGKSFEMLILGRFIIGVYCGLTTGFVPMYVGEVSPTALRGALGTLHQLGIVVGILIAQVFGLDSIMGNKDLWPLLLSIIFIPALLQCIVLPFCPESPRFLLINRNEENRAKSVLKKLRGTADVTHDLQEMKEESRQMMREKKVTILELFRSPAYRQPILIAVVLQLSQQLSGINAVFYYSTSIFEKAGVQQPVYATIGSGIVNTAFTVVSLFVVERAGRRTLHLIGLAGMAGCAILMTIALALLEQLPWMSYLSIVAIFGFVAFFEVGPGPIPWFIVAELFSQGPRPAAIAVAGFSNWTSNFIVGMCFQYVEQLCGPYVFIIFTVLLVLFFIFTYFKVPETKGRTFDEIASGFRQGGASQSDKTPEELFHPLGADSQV

The target of assay [2] is Hexose transporter 1 (Plasmodium falciparum) (UniProt O97467). Put plainly: ST_JUDE_LEISH: Cytotoxicity at 2uM final concentration against transgenic Leishmania Mexicana promastigotes LmPfHT that are glucose transport deficient and complemented with the Plasmodium falciparum hexose transporter. Activity is measured by DNA content using SYBR green in vitro.
In assay [3] the target is Glucose transporter (Leishmania mexicana) (UniProt O61059). Description: ST_JUDE_LEISH: Cytotoxicity at 2uM final concentration against transgenic Leishmania Mexicana promastigotes LmGT2 that are glucose transport deficient and complemented with the L. Mexicana glucose transporter 2. Activity is measured by DNA content using SYBR green in vitro.

As for `COc1ccc(NC(=O)[C@H](Cc2ccccc2)Nc2cc(C)nc(NCC3CCCCC3)n2)cc1`, the inhibition came out at 1.62% in assay [1], 2.59% in assay [2] and 0.65% in assay [3].
Taken in the same sequence, the figures for `Cc1cc(-c2cccc3c(NC(=O)N4CCc5cc6nccc(N7CCN8CCC[C@H]8C7)c6cc54)cccc23)cc(C)n1` were 4.48%, 2.56% and 1.59%.
On the same counts, the results for `COC(=O)C1(NC(=O)c2ccc(-n3nc(C)c(-c4ccccc4)c3N)cc2)CCCC1` are 2.04%, 2.33% and 2.55%.
Taken in the same sequence, the figures for `CC(C)CCNC(=O)C1Cc2c([nH]c3cc(Br)ccc23)C2(CCN(CCc3ccccc3)CC2)N1` (stereo not drawn) were 3.44%, 2.47% and -3.76%.
In the case of `O=C(Nc1cccc(-c2nn3ccccc3c2-c2ccnc(Nc3ccc(C(=O)N4CCOCC4)cc3)n2)c1)c1c(F)cccc1F`, the inhibition in assay [1] is 23.1%; in assay [2] it was 7.72%; in assay [3] it was 2.78%.
Consider `CCOc1cc(C(=O)NCCc2ccc(Cl)c(Cl)c2)ccc1-c1nc2cc(Cl)ccc2[nH]1`, for which the inhibition in assay [1] turned out to be 1.92%; in assay [2], 0.01%; in assay [3], 1.26%.
Turning to `CCc1cc(N2CCN(c3ccccc3F)CC2)nc(SCc2ccc(C(=O)NC3CC3)o2)n1`, the inhibition was determined as 2.82% in assay [1], 1.67% in assay [2] and 2.15% in assay [3].
Regarding `Cc1cccc(-n2c(Nc3ccc(C)c(Cl)c3)nc3ccc(S(=O)(=O)NC(C)C(C)C)cc32)c1` (stereo not drawn), the results for the inhibition in assay [1], in assay [2] and in assay [3] were 2.71%, 1.5% and -0.08%, respectively.
On to `CC(C)(C)c1ccc(N2C(N)=NC(N)=NC2(C)C)cc1`, for which the figures for the inhibition in assay [1], in assay [2] and in assay [3] were -0.57%, 0.01% and 1.34%, respectively.
As for `COc1ccc2nccc([C@@H](O)CN3CCC(NC(=O)[C@@H]4Cc5ccccc5CN4C(=O)OC(C)(C)C)CC3)c2c1`, the figures for the inhibition in assay [1], in assay [2] and in assay [3] were 8.19%, 6.18% and 3.12%, respectively.
On the same counts, the results for `FC(F)(F)c1cccc(Nc2nc(-c3ccccc3)nc3ncccc23)c1` are 3.41%, 2.83% and 3.04%.
On the same counts, the results for `CN1CCCN(Cc2cccc(-c3cccc(NC(=O)c4cccc(C#N)c4)c3)c2)CC1` are 12.8%, 11.4% and 10.3%.
Consider `C=CCc1cccc(CN2CCC(c3cc(O)nc(-c4ccccn4)n3)CC2)c1O`, for which the inhibition in assay [1] worked out at 8.38%; in assay [2], 10.4%; in assay [3], 0.24%.
On the same counts, the results for `CC(C)(C)c1ccc(CN(C[C@@H](O)CNS(=O)(=O)c2cc(Cl)cc(Cl)c2)C(C)(C)C)cc1` are 0.82%, 0.36% and -0.02%.
Taken in the same sequence, the figures for `N#Cc1cccc(CN2CCCN(c3ccc(NC(=O)c4cccs4)cc3)CC2)c1` were 4.81%, 4.44% and 4.34%.
Taken in the same sequence, the figures for `Cc1ccc2nc3c(cc(C(=O)NCc4ccccc4)c(=N)n3CCCn3ccnc3)c(=O)n2c1` were 10.5%, 12.5% and 12.2%.
Turning to `CCc1ccc(NC(=O)c2ccc(CN3CCCN(Cc4cccs4)CC3)cc2)cc1`, the inhibition in assay [1] was determined as 13.8%; in assay [2], 12.6%; in assay [3] it was 14.9%.
For the compound `NCc1ccc(-c2ccc3c(N)nccc3c2)cc1`, the inhibition in assay [1] was -3.43%; in assay [2], 0.57%; in assay [3] it was 0.41%.
On the same counts, the results for `Cc1ccc(C(=O)Nc2ccc(F)cc2)cc1-c1nc(NC2CC(C)(C)NC(C)(C)C2)nc2c1ccc(=O)n2-c1c(F)cccc1F` are 4.77%, 3.62% and 2.81%.
Taken in the same sequence, the figures for `O=C(N[C@H]1CCN(Cc2ccc(OCCCN3CCCCC3)cc2)C1)c1cc(Cl)cc(Cl)c1` were 1.71%, 7.28% and 2.29%.
On the same counts, the results for `CC(CN(C)C)C(=O)Nc1ccc(-c2cccc(-c3nc4ccccc4[nH]3)c2)cc1` (stereo not drawn) are 5.14%, 4.81% and 8.05%.
Take `O=C(Nc1ccccc1O)C1CCN(c2ncnc3cc(-c4ccc(F)cc4)sc23)CC1`: the inhibition in assay [1] was 1.73%; in assay [2], 2.48%; in assay [3], -2.46%.
Taken in the same sequence, the figures for `CCN1CCC(N(Cc2ccc(-c3ccc(Cl)cc3)cc2)C(=O)Cn2c(CCc3cccc(F)c3F)cc(=O)c3ccccc32)CC1` were 9.18%, 5.52% and 7.94%.
With `c1cc(CNc2ncc(-c3ccsc3)c(-c3nccs3)n2)ccn1`, the inhibition in assay [1] was found to be 7.08%; in assay [2] it was 9.37%; in assay [3], 6.45%.
As to `Cc1cc2cc(NC(=O)Nc3ccnc4ccccc34)ccc2n1C`, the inhibition in assay [1] came to 0.22%; in assay [2] it was 0.43%; in assay [3], 0.82%.
With `CC1(C)N=C(N)N=C(N)N1c1cccc(I)c1`, the inhibition in assay [1] is 0.23%; in assay [2], -0.04%; in assay [3], 0.13%.
Regarding `CC1(C)CN(CCC2CCC(NC(=O)/C=C/c3ccc(F)cc3F)CC2)Cc2ccc(C#N)cc21` (stereo not drawn), the inhibition in assay [1] was 2.36%; in assay [2], 1.97%; in assay [3], -1.19%.
Taken in the same sequence, the figures for `Oc1cc2ccccc2cc1CNC1CCCCC1` were 1.31%, 1.41% and 1.5%.
Taken in the same sequence, the figures for `O=C(Nc1ccc(OC2CCN(Cc3ccc(F)cc3)C2)c(Cl)c1)c1ccccc1` (stereo not drawn) were 8.62%, 9.58% and 4.94%.
As for `Cc1cc(NC(=O)c2ccc(S(=O)(=O)N(Cc3ccccc3)C(C)C)cc2)no1`, the inhibition in assay [1] was 3.7%; in assay [2] it was 3.18%; in assay [3], 3.77%.
On the same counts, the results for `Cc1cc(O)c(C(C)C)cc1C1(c2cc(C(C)C)c(O)cc2C)OC(=O)c2ccccc21` are 8.43%, 6.64% and 6.75%.
On the same counts, the results for `COc1ccc(CNc2ccc3nc(N)nc(N)c3c2)cc1` are -2.31%, 1.62% and -1.87%.
Regarding `Cc1[nH]c(C)c(C(F)(F)F)c(=O)c1-c1ccc(Oc2ccc(OC(F)(F)F)cc2)cc1`, the inhibition stood at 2.24% in assay [1], 2.31% in assay [2] and 0.52% in assay [3].
Taken in the same sequence, the figures for `O=C(Cc1c[nH]cn1)Nc1cccc(-c2ccc(-c3nc4cc(F)ccc4[nH]3)cc2)c1` were 9.26%, 10.1% and 7.18%.
On the same counts, the results for `OCC1CCN(Cc2ccc(-c3ccc(-c4nc5cc(C(F)(F)F)ccc5[nH]4)s3)cc2)CC1` are 1.82%, 0.23% and 1.7%.
Turning to `COc1ccc(CNCc2ccsc2)cc1-c1ccc(S(=O)(=O)NCCN2CCCC2)c(C)c1`, the figures for the inhibition in assay [1], in assay [2] and in assay [3] were -0.35%, -1.19% and -4.07%, respectively.
Taken in the same sequence, the figures for `CC(C)(C)c1cc(Cl)cc(C(=O)Nc2cc([N+](=O)[O-])ccc2Cl)c1O` were 5.8%, 4.84% and 4.28%.
On the same counts, the results for `CCc1cc(NCc2ccncc2)nc(Nc2ccc(F)cc2)n1` are 14.4%, 6.44% and 4.12%.
Taken in the same sequence, the figures for `Fc1ccccc1COc1ccc(Nc2ncnc3ccc(-c4nnc(C(F)(F)F)o4)cc23)cc1Cl` were 6.41%, 5.31% and 2.13%.
Take `COc1ccc2nccc(NC(=O)N3CCC(NCc4cc5c(F)ccc(F)c5[nH]4)CC3)c2n1`: the inhibition in assay [1] is 16.9%; in assay [2], 19.2%; in assay [3], 22.6%.
On the same counts, the results for `CC(C)(CN)c1cc(-c2ccc(Cl)c(O)c2)c(-c2ccncc2)o1` are 0.01%, 3.22% and 1.62%.
Turning to `CCNc1cc(C(=O)N[C@@H](Cc2ccccc2)[C@H](O)CN[C@H]2CCc3ccccc32)cc(N2CCCC2=O)c1`, the inhibition stood at 1.96% in assay [1], 1.74% in assay [2] and 2% in assay [3].
Turning to `c1cn(CCCNc2ncc(-c3ccsc3)c(-c3nccs3)n2)cn1`, the inhibition in assay [1] was 11%; in assay [2], 10.1%; in assay [3], 9.4%.
Consider `CN(C)CCNC(=O)N1CCCN(c2ncnc3cc(-c4ccc(Cl)cc4)sc23)CC1`, for which the inhibition in assay [1] was -0.35%; in assay [2], -1.89%; in assay [3], 0.1%.
For the compound `COCC(C)n1c(SC(C)C(=O)Nc2cc([N+](=O)[O-])ccc2Cl)nc2ccccc2c1=O` (stereo not drawn), the inhibition is -1.22% in assay [1], 1.55% in assay [2] and -1.16% in assay [3].
On to `CO/C(=C\C=C\c1cc2cc(Cl)c(Cl)cc2[nH]1)C(=O)NC1CCN(CCNc2ccccc2)CC1`, for which the inhibition was -1.91% in assay [1], -1.2% in assay [2] and 0.08% in assay [3].
On the same counts, the results for `Cc1ccccc1-c1nc2c(CN3CCC(O)(c4ccccc4)CC3)c(O)ccc2[nH]1` are 11.5%, 8.82% and 8.8%.
Taken in the same sequence, the figures for `Cc1noc(-c2ccccc2)c1NC(=O)NC1CCN(CCCCCNC(=O)/C=C/c2ccc(Cl)c(Cl)c2)CC1` were 4.35%, 5.32% and 3.4%.
Regarding `Cn1nc(-c2ccccc2F)c2cc(C(=O)Nc3cccnc3)sc21`, the inhibition worked out at 3.76% in assay [1], 2.08% in assay [2] and 2.9% in assay [3].
Regarding `Cc1ccc(Nc2nc3cc(N(C)c4ccnc(Nc5cccc(CS(C)(=O)=O)c5)n4)ccc3o2)cc1`, the inhibition in assay [1] came out at 5.07%; in assay [2], 4.21%; in assay [3], 4.65%.
On the same counts, the results for `Cc1[nH]c2ccccc2c1C1CCN(CCCCNC(=O)c2ccc(-c3ccc(C#N)cc3)cc2)CC1` are 11.2%, 9.94% and 10.3%.
Regarding `CCN(CC)/C(=N/C(=N)NCc1ccc(Cl)cc1)NCCCCCCN/C(=N\C(=N)NCc1ccc(Cl)cc1)N(CC)CC`, the inhibition amounted to 9.05% in assay [1], 8.96% in assay [2] and 8.12% in assay [3].
For `O=C(Nc1cc(C(F)(F)F)ccc1Cl)c1ccc(Cn2cc(Br)cn2)cc1`, the values for the inhibition in assay [1], in assay [2] and in assay [3] were 1.23%, 0.15% and -9.62%, respectively.
In the case of `COc1ccc2nc(C)cc(NC3Cc4ccccc4C3)c2c1`, the inhibition in assay [1] was found to be 7.7%; in assay [2], 5.19%; in assay [3], 0.76%.
Taken in the same sequence, the figures for `N#Cc1ccc2c(c1)CN(C1CCC(NC(=O)C3=Cc4cc(Cl)ccc4OC3)CC1)CCC2` (stereo not drawn) were 8.34%, 6.19% and 5.6%.
For `COc1ccc(CCN(C)CCOc2ccc(NC(=O)c3cccc4cc5ccccc5nc34)cc2)cc1OC`, the inhibition was 2.4% in assay [1], 1.69% in assay [2] and 1.88% in assay [3].
On to `O=C(Nc1ccc(Cl)c(C(F)(F)F)c1)c1ccc(Cl)c([N+](=O)[O-])c1`, for which the inhibition in assay [1] was 6.41%; in assay [2] it was 3.41%; in assay [3], 0.08%.
In the case of `COc1cc(C(F)(F)F)c2cc(CNCCCNc3nc4ccccc4[nH]3)[nH]c2c1`, the inhibition was determined as 1.29% in assay [1], 2.11% in assay [2] and 2.95% in assay [3].
Regarding `Cc1cccc(CCCNC(=O)CN(c2cccc(C(F)(F)F)c2)S(=O)(=O)c2ccc(C(F)(F)F)cc2)c1`, the inhibition was determined as 5.38% in assay [1], 4.48% in assay [2] and 4.63% in assay [3].
For `CC(C)(C)c1ccc(NC(=O)c2ccc(CN3CCCN(Cc4cccc(O)c4)CC3)cc2)cc1`, the results for the inhibition in assay [1], in assay [2] and in assay [3] were 0.52%, 0.08% and 2.02%, respectively.
On the same counts, the results for `CCN1CCN(c2cc(C)c3cc(NC(=O)c4ccc(C(C)(C)C)cc4)ccc3n2)CC1` are -0.6%, 2.13% and 1.59%.
